# Results published in PubChem BioAssay (Tox21).
# Results filed as inconclusive are left out. Where a call stands in place of a potency, no number is given. The source made the active and inactive calls. Calls come from the whole dose curve.
# Target: Vitamin D3 receptor (Homo sapiens) (UniProt P11473)
# Assay: qHTS assay to identify small molecule agonists of the vitamin D receptor (VDR) signaling pathway (AID 743222)
# Conditions: HEK293T VDR-UAS-bla, beta-lactamase FRET ratio, 16 h; series mostly up to 63.5 µM
# Description: National Center for Advancing Translational Sciences [NCATS]
# NIH Chemical Genomics Center [NCGC]
# U.S. Environmental Protection Agency [EPA]
# National Institutes of Environmental Health Sciences [NIEHS]
# National Toxicology Program [NTP]
# U.S. Food and Drug Administration [FDA]
# The vitamin D receptor (VDR), a member of nuclear hormone receptor superfamily, plays a critical role in calcium homeostasis and bone metabolism. It is also involved in cell differentiation and growth, and thrombogenicity.
# Tox21 Assay Protocol Summary:
# VDR-bla cells were dispensed at 2,000 cells/6 uL/well into black wall/clear-bottom 1536-well plates using a Multidrop Combi (Thermo Fisher Scientific, Waltham, MA) dispenser. After the assay plates were incubated at a 37C and 5% CO2 for 4 h, 23 nL of compounds dissolved in DMSO, positive controls or DMSO only was transferred to the assay plate by a Pintool station (Kalypsys, San Diego, CA). The plates were incubated at 37C and 5% CO2 for 16 h. After 1 uL of LiveBLAzerTM B/G FRET substrate was added using a Bioraptr Flying Reagent Dispenser (FRD) workstation (Beckman Coulter, Indianapolis, IN, USA), the plates were incubated at room temperature for 2 h, and fluorescence intensity was measured by an Envision plate reader (PerkinElmer, Shelton, CT).
# Vitamin D3 receptor (Homo sapiens), sequence (P11473 whole entry, looked up): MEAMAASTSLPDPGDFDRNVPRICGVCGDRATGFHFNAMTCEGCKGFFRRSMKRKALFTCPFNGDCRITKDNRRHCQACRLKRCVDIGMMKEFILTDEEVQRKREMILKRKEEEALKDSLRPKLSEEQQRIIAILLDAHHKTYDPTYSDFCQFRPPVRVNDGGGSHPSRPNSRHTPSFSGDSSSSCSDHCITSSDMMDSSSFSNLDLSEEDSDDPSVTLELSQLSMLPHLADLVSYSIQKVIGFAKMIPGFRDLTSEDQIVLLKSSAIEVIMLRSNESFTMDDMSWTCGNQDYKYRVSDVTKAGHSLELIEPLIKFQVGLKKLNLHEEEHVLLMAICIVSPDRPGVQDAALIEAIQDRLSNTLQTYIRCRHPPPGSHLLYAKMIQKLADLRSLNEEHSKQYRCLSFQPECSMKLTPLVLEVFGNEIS
row,Compound,Potency
1,CC1(c2ccccc2)OC(C(=O)O)=CC1=O (stereo not given),inactive
2,CN1CCN(C(c2ccccc2)c2ccccc2)CC1,inactive
3,CCOC(=O)NCCOc1ccc(Oc2ccccc2)cc1,inactive
4,O=C(O)c1ccc(S(=O)(=O)O)cc1C(=O)O,inactive
5,CC(COCCO)OCCO (stereo not given),inactive
6,CCCCCCCCCCCCCCCCCCOS(=O)(=O)O,inactive
7,CCCCCCCCCCCCCCCCOS(=O)(=O)O,inactive
8,CC(CC=O)c1ccccc1 (stereo not given),inactive
9,Nc1cccc(S(=O)(=O)c2cccc(N)c2)c1,inactive
10,CN(C)CCN(Cc1ccsc1)c1ccccn1,inactive
11,CCCCC,inactive
12,C/C=C/C=C/CO,inactive
13,O=C1C(O)=C(O)C(=O)C(O)=C1O,inactive
14,CCCCCCCC/C=C\CCCCCCCC(=O)OCC,inactive
15,C=CC(=O)OCCOc1ccccc1,inactive
16,COC(C)OC,inactive
17,COCC(C)OC(C)=O (stereo not given),inactive
18,CCCCC(CC)COC(=O)CCCCCCCCC(=O)OCC(CC)CCCC (stereo not given),inactive
19,COc1cc2nc(N3CCN(C(=O)C4COc5ccccc5O4)CC3)nc(N)c2cc1OC (stereo not given),inactive
20,Cc1cccc(Nc2ccccc2)c1,inactive

row,Compound,Potency
1,CC(C)Cc1ccc(C(C)C(=O)OCc2ccccn2)cc1 (stereo not given),inactive
2,CC(C)(COC(=O)c1ccccc1)COC(=O)c1ccccc1,inactive
3,CCCCCCCCCOS(=O)(=O)O,inactive
4,N=c1ccn2c(n1)O[C@H]1[C@H](O)[C@@H](CO)O[C@H]12,inactive
5,CC(C)=CCC/C(C)=C/CC/C(C)=C/CO,inactive
6,CCCCCCCCO[C@@H]1O[C@H](CO)[C@@H](O)[C@H](O)[C@H]1O,inactive
7,COc1ccc(-c2nc3ccc(C4=NNC(=O)CC4C)cc3[nH]2)cc1 (stereo not given),inactive
8,CCOc1ccc(N)c([N+](=O)[O-])c1,inactive
9,O=C(O)c1ccc(-n2nc(-c3ccccc3O)nc2-c2ccccc2O)cc1,inactive
10,C[N+]1(C)CCC(OC(=O)C(O)(c2ccccc2)C2CCCC2)C1 (stereo not given),inactive
11,C[C@H]1C[C@H]2[C@@H]3CCC4=CC(=O)C=C[C@]4(C)[C@@]3(Cl)[C@@H](O)C[C@]2(C)[C@@]1(O)C(=O)CO,inactive
12,OCCN1CCN(CCCN2c3ccccc3C=Cc3ccccc32)CC1,inactive
13,CCO[C@H](Cc1ccc(OCCc2ccc(OS(C)(=O)=O)cc2)cc1)C(=O)O,inactive
14,COc1cc(Cl)ccc1Oc1ccc(Cl)cc1Cl,inactive
15,CC(C)O.CC(C)O.CCOC(=O)/C=C(\C)O.CCOC(=O)/C=C(\C)O.[Ti],inactive
16,S=C([S-])NCCNC(=S)[S-].[Mn+2],inactive
17,NCc1ccccc1Sc1ccccc1CO,inactive
18,CCCCCCCN,inactive
19,CC(C)C[C@H]1C(=O)N2CCC[C@H]2[C@]2(O)O[C@](NC(=O)[C@@H]3C=C4c5cccc6[nH]c(Br)c(c56)C[C@H]4N(C)C3)(C(C)C)C(=O)N12,inactive
20,CNC(=O)CN(CCN(CCN(CC(=O)[O-])CC(=O)NC)CC(=O)[O-])CC(=O)[O-].O.[Gd+3],inactive
